# Results filed as inconclusive are left out. Calls of active or inactive are those of the source. Unless noted, no rule for the calls is given here.
# Legend:
# [1] = modulation of C. elegans fzo-1 (AID 1259413);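 also: fzo-1 mutant C. elegans worms in liquid wells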; conditions: C. elegans fzo-1 modulator screen, mean read-out; stronger effect = higher value
# [2] = circadian clock period modulators, cell-based, LOPAC library, luminescence reporter (AID 2774); conditions: circadian reporter cells, at 7 µM, actives lie on both sides;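 also: values are relative to mean of DMSO wells on each plate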
# [3] = system: Hepatitis C virus NS3 helicase; assay: HCV NS3 helicase inhibitors, primary screen, biochemical, fluorescence polarization, LOPAC1280 library (AID 687035; in the data active = inhibition above about 37%); conditions: Purified HCV NS3 helicase, Cy5-dT15 ssDNA binding fluorescence polarization; stronger effect = higher value; concentration not given here
# [4] = Cy5 fluorescence quenching or enhancement artefacts, artefact control for HCV NS3 helicase inhibitor project, biochemical, LOPAC1280 (AID 687037); conditions: Cy5-DNA-NS3h complex fluorescence interference counterscreen
# [5] = sensitizers of A549 cells to miR-34 induction, primary screen, imaging, A549 dox-inducible miR-34, nuclei and caspase counts (AID 1347080;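 active = compounds whose cell count with miR-34 switched on is under 0.7 times the count with it off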); conditions: A549 miR-34 inducible, Hoechst nuclei count, 48 h
# [6] = phospholipid biosynthesis inhibitors in animal cells, primary screen, cell-based, LOPAC library, screen 4 (AID 1347384); conditions: phospholipid biosynthesis inhibition screen, at 10 µM
# [7] = viability rescue of complex I mutant cybrids, primary screen, cell-based, galactose medium, ATP luminescence (AID 1645843;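 active = z-score of at least 1.8 in each of two replicates, scored against plate mean and spread of sample wells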;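 also: positive z means more ATP and so rescue of galactose-driven cybrid death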); conditions: complex I mutant cybrid cells, 72 h, stronger effect = higher value
# [8] = liver-stage malaria parasite growth inhibition, primary screen, cell-based, HepG2, luciferase luminescence, HepG2 viability (AID 624349; in the data active = parasite load remaining mostly below about 12%, no sharp cut-off; inactive = mostly above about 10%;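 also: 100% = mean of DMSO negative control wells on the same plate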); conditions: P. berghei liver stage in HepG2, luciferase luminescence, concentration not given here; parasite load remaining: stronger effect = lower value; viability: measured here: HepG2 viability without parasites
# [9] = Cy5 fluorescence interference with SSB-bound oligo, artefact control for HCV NS3 helicase inhibitor project, biochemical, NIH Clinical Collection, E. coli SSB (AID 743268)
# [10] = system: Hepatitis C virus NS3 helicase; assay: HCV NS3 helicase inhibitors, primary screen, biochemical, fluorescence polarization, NIH Clinical Collection (AID 743270); conditions: NS3 helicase binding to Cy5-dT15 DNA, stronger effect = higher value, concentration not given here
# [11] = molecular target: Single-stranded DNA-binding protein (Escherichia coli (strain K12)) (UniProt P0AGE0); assay: E. coli SSB displacement from DNA, counter-screen for HCV NS3 helicase inhibitor project, biochemical, fluorescence polarization, NIH Clinical Collection (AID 743271; in the data active = inhibition above about 28%); conditions: stronger effect = higher value, concentration not given here
# [12] = fluorescence interference in NS3h assay format, artefact control for HCV NS3 helicase inhibitor project, biochemical, NIH Clinical Collection (AID 743272); conditions: fluorescence interference counterscreen, stronger effect = lower value;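 also: HCV NS3 helicase with a Cy5 labelled single stranded DNA probe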
# [13] = system: Neuropilin-2 / VEGF-C interaction (human); assay: inhibitors of NRP2–VEGF-C binding, biochemical, microplate binding format, z-score (AID 743281); conditions: microplate NRP2/VEGF-C binding assay; stronger effect = lower value
# [14] = differential killing of epithelial or mesenchymal cells, primary screen, imaging, PC-3E GFP, TEM4-18 mCherry, co-culture (AID 1345086;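 active = compounds killing one labelled cell type while sparing the other, by normalised counts and ratio limits, not self-fluorescent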;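 also: cells exposed to compound for 72 h before imaging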;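 as to red/green cell ratio (normalised): normalised mesenchymal count divided by normalised epithelial count so high means epithelial killing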); conditions: imaging cell counts, at 1 µM
# [15] = growth inhibition of DIPG glioma cells, dose response, cell-based, SU-DIPG-XVII, MIPE5.0, CellTiter-Glo, qHTS (AID 1347060; cut-off not given, nearly all actives have AC50 up to about 26 µM;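 also: cells exposed to compound for 48 hours before viability readout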); conditions: SU-DIPG-XVII viability, CellTiter-Glo ATP luminescence
# [16] = growth inhibition of DIPG glioma cells, dose response, cell-based, JHH-DIPG-1, MIPE4.0, CellTiter-Glo, qHTS (AID 1347062; cut-off not given, nearly all actives have AC50 up to about 27 µM;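 also: cells exposed to compound for two days before readout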); conditions: JHH-DIPG-1 viability, CellTiter-Glo ATP luminescence
# [17] = growth inhibition of DIPG glioma cells, dose response, cell-based, SU-DIPG-IV, MIPE4.0, CellTiter-Glo, qHTS (AID 1347063; cut-off not given, nearly all actives have AC50 up to about 30 µM;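 also: compound exposure lasted 48 hours before the viability readout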); conditions: SU-DIPG-IV viability, CellTiter-Glo ATP luminescence
# [18] = growth inhibition of DIPG glioma cells, dose response, cell-based, SU-DIPG-XIII, MIPE5.0, CellTiter-Glo, qHTS (AID 1347064; cut-off not given, nearly all actives have AC50 up to about 23 µM;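 also: cells exposed to compound for 48 hours before the viability read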); conditions: SU-DIPG-XIII viability, CellTiter-Glo ATP luminescence
# [19] = viability loss in pontine glioma line – cell-based, SU-DIPG-XXV, MIPE5.0, CellTiter-Glo, qHTS, dose response (AID 1347065; cut-off not given, nearly all actives have AC50 up to about 26 µM;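 also: cells exposed to compound for 48 hours before ATP readout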); conditions: CellTiter-Glo ATP luminescence
# [20] = SU-DIPG-VI glioma cell viability, MIPE4.0 library, CellTiter-Glo luminescence, qHTS (AID 1347066; cut-off not given, nearly all actives have AC50 up to about 30 µM;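 also: cells exposed to compound for 48 hours before readout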); conditions: CellTiter-Glo ATP luminescence
# [21] = JHH-DIPG-1 glioma cell viability, MIPE5.0 library, CellTiter-Glo luminescence, qHTS (AID 1347067; cut-off not given, nearly all actives have AC50 up to about 26 µM;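 also: cells exposed to compound for 48 hours before readout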); conditions: JHH-DIPG-1 glioma viability, CellTiter-Glo ATP luminescence
# [22] = SU-DIPG-XXV glioma cell viability, MIPE5.0 library, qHTS (AID 1347068; cut-off not given, nearly all actives have IC50 up to about 30 µM;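 also: cells exposed to compound for 48 hours before viability readout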)
# [23] = modifiers of HSF1 nuclear foci, imaging, Selleck Cancer Library (AID 1347162; in the data active = plate-normalised HSF1 focus index below about 0.46); conditions: human cells, at 10 µM; SSMD: measured here: HSF1 foci SSMD mean; cell count: measured here: cell number; plate-normalised HSF1 focus index: stronger effect = lower value
# [24] = molecular target: NAD(+) hydrolase SARM1 (Homo sapiens) (UniProt Q6SZW1); assay: SARM1 TIR NADase inhibitors, cell lysate, NAD-Glo luminescence (AID 1508614;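 active = compound whose remaining NAD level is above about 45 nM, limit read from the data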;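 also: higher remaining NAD means stronger inhibition of SARM1 NADase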); conditions: SAM-TIR HEK293T lysate NADase, at 1 µM, stronger effect = higher value
# [25] = molecular target: Mitogen-activated protein kinase 7 (Homo sapiens) (UniProt Q13164); assay: ERK5 transactivation activators in reporter cells, primary screen, cell-based, HTS (AID 1508626;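 active = luciferase signal above three times the same-plate solvent-only control wells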;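 also: luciferase driven by Gal4-ERK5 fusion binding five Gal4 sites before minimal TATA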); conditions: HeLa Gal4-ERK5 transactivation, 18 h, at 5 µM, stronger effect = higher value
# Chain of Mitogen-activated protein kinase 7 (Homo sapiens) (Q13164 whole entry, looked up, the tested form may be a part): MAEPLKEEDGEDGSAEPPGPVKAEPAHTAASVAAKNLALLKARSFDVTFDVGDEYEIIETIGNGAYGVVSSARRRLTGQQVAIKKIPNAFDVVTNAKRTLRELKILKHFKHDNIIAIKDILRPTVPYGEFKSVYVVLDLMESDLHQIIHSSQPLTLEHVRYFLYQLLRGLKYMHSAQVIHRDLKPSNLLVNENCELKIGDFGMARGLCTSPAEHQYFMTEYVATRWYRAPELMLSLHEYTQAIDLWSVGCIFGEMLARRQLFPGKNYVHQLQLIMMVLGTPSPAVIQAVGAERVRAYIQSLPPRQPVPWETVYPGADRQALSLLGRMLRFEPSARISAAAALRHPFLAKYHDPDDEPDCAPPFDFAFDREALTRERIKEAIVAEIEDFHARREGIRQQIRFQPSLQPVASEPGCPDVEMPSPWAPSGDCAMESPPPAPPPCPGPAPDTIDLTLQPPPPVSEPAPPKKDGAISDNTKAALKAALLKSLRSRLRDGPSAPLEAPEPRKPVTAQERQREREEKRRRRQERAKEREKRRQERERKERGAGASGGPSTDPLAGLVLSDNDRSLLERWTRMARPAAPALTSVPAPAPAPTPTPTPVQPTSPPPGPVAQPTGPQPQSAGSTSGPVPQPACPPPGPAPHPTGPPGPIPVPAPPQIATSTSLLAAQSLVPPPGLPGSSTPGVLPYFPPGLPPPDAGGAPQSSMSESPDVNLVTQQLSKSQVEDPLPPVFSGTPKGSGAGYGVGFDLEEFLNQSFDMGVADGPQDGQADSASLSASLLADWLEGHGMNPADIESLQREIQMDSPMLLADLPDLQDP
# Chain of NAD(+) hydrolase SARM1 (Homo sapiens) (Q6SZW1 whole entry, looked up, the tested form may be a part): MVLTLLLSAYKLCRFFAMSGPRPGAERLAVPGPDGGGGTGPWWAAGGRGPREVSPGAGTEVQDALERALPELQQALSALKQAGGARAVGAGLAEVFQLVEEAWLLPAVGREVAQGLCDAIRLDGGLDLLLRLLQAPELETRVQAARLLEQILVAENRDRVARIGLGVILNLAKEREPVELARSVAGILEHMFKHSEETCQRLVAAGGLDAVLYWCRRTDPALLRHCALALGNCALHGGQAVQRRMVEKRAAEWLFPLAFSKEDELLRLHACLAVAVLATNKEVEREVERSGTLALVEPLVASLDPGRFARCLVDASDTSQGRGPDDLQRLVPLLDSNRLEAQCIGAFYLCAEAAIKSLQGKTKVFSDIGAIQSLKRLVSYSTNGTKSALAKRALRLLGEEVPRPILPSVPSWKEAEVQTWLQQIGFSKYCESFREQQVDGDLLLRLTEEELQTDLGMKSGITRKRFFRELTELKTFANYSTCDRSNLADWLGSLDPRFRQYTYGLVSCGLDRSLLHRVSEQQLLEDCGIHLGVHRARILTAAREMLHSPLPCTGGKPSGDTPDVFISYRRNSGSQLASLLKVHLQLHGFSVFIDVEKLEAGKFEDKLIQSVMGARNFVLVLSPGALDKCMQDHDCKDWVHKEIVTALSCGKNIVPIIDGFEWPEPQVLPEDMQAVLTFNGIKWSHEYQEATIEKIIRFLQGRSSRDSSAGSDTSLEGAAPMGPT
smiles,measurement,setting,value
CCC(=O)O[C@]1(C(=O)CCl)[C@@H](C)C[C@H]2[C@@H]3CCC4=CC(=O)C=CC4(C)[C@@]3(F)[C@@H](O)CC21C (stereo partly specified),mean signal,[1],254 (inactive)
C#C[C@]1(O)CC[C@H]2[C@@H]3CCC4=Cc5oncc5CC4(C)[C@H]3CCC21C (stereo partly specified),period change,[2],0.035 h (inactive)
same,inhibition,[3],0% (inactive)
same,fluorescence ratio (interference),[4],1 (inactive)
same,mean signal,[1],250 (inactive)
same,fold change,"[5]; stronger effect = lower value, cell number ratio, induced over uninduced",0.894 (inactive)
same,fold change,[5]; measured here: relative caspase fold change +Dox/-Dox,1.79
same,cell count,"[5]; measured here: total cells with miR-34 induction, stronger effect = lower value",7310
same,cell count,[5]; measured here: total cells without miR-34 induction,8170
same,outcome,[6],inactive
same,z-score,[7],-0.725 (inactive)
CCCC1O[C@@H]2C[C@H]3[C@@H]4CCC5=CC(=O)C=CC5(C)[C@H]4[C@@H](O)CC3(C)C2(C(=O)CO)O1 (stereo partly specified),mean signal,[1],259 (inactive)
COc1cccc2c1C(=O)c1c(O)c3c(c(O)c1C2=O)C[C@@](O)(C(=O)CO)C[C@@H]3O[C@H]1C[C@H](N)[C@@H](O)[C@H](C)O1,parasite load remaining,[8],-0.12% (inactive)
same,viability,[8],25.2%
same,fluorescence ratio,[9],0.11 (active)
same,inhibition,[10],4.36% (inactive)
same,inhibition,[11],17.6% (inactive)
same,fluorescence ratio,[12],0.41 (active)
same,z-score,[13],-0.603 (inactive)
same,mean signal,[1],274 (inactive)
same,red/green cell ratio (normalised),"[14]; actives lie on both sides, counts scaled to control wells, 1 = unselective",2.46 (active)
same,normalised cell number,[14]; measured here: epithelial PC-3E GFP cell survival,0.19
same,normalised cell number,[14]; measured here: mesenchymal TEM4-18 mCherry cell survival,0.46
same,AC50,[15],332 nM (active)
same,AC50,[16],372 nM (active)
same,AC50,[17],833 nM (active)
same,AC50,[18],833 nM (active)
same,AC50,[19],1180 nM (active)
same,AC50,[20],4180 nM (active)
same,AC50,[21],2350 nM (active)
same,IC50,[22],9340 nM (active)
same,SSMD,[23],-16.4
same,cell count,[23],7260
same,plate-normalised HSF1 focus index,[23],0.155 (active)
same,remaining NAD,[24],10 nM (inactive)
same,luciferase signal,[25],20 AU (inactive)
CC12C=CC(=O)C=C1CC[C@@H]1[C@@H]2C(=O)CC2(C)[C@H]1CC[C@]2(O)C(=O)CO (stereo partly specified),mean signal,[1],237 (inactive)
C[C@H](CCC(=O)O)[C@H]1CC[C@H]2[C@@H]3[C@@H](O)C[C@@H]4C[C@H](O)CCC4(C)[C@H]3CCC12C (stereo partly specified),mean signal,[1],253 (inactive)
COc1cc(CNC(=O)CCCC/C=C\C(C)C)ccc1O,parasite load remaining,[8],83.7% (inactive)
same,viability,[8],75.2%
same,fluorescence ratio,[9],0.95 (inactive)
same,inhibition,[10],-6.73% (inactive)
same,inhibition,[11],1.44% (inactive)
same,fluorescence ratio,[12],0.9 (inactive)
same,z-score,[13],1.86 (inactive)
same,mean signal,[1],250 (inactive)

# — PubChem BioAssay
